# Sampled rows, rich in hits. Any-hit rate of the full collection: about 9.4%.
# SMN2 splice enh – qHTS Assay for Enhancers of SMN2 Splice Variant Expression; HEK293 SMN2-luciferase splicing reporter, luminescence, 30-36 h; hit rate 2.8% among 210,000; Potency, µM (top dose mostly 46.1 µM), hits mostly activators; note: nearly all actives have a fitted effect of over 55% in size
#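 HEK293 cells carry an SMN2 minigene-luciferase reporter in which exon 7 inclusion puts luciferase in frame. Cells were seeded at 2000 cells/well, attached for 10-12 hours, then exposed to compounds for 30-36 hours at 37C before ONE-Glo luminescence.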
# ELG1 repair inh – qHTS screen for small molecules that inhibit ELG1-dependent DNA repair in human embryonic kidney (HEK293T) cells expressing luciferase-tagged ELG1. hit rate 2.3% among 330,000. AID 504467, 2011. HEK293T ELG1-luciferase reporter, luminescence, 16 h; DNA damage induced by 5-fluorouridine. Potency, µM (titrated, usually from 46.1 µM), most hits filed as inhibitors; note: nearly all actives have a fitted effect of over 55% in size
#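 Luminescence from the luciferase reporter, measured 30 min after ONE-Glo reagent at room temperature, was the read-out. Beforehand, 2,000 cells per well were exposed for 16 hr at 37 °C to 5-fluorouridine together with compound or vehicle.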
# ELG1 genotoxic – qHTS screen for small molecules that induce genotoxicity in human embryonic kidney (HEK293T) cells expressing luciferase-tagged ELG1; HEK293T ELG1-luciferase reporter, luminescence, 16 h; Potency, µM (top dose mostly 46 µM), actives largely listed as activators; hit rate 1.3% among 330,000; AID 504466, 2011; note: nearly all actives have a fitted effect of over 60% in size
#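 After overnight (16 hr) compound treatment at 37 °C, ELG1-luciferase HEK293T cells were lysed with ONE-Glo; luminescence quantified 30 min later at room temperature.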
# Rab9 prom act – qHTS Assay for Rab9 Promoter Activators; Huh7 Rab9 promoter-luciferase reporter, luminescence, 24 h; Potency, µM (titrated, usually from 9.22 µM), actives largely listed as activators; hit rate 2.8% among 320,000; AID 485297, 2010; note: nearly all actives have a fitted effect of over 60% in size
#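 Measured in stably transfected Huh7 cells bearing a Rab9 promoter–luciferase construct: 24 h compound treatment at 37 °C, followed by luminescence detection.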
# NPC1 prom act – qHTS Assay for NPC1 Promoter Activators; Huh7 NPC1 promoter luciferase reporter, 24 h; Potency, µM (titrated, usually from 9.22 µM), most hits filed as activators; hit rate 2.4% among 320,000; note: nearly all actives have a fitted effect of over 60% in size
#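 Luminescence read-out of NPC1 promoter-driven luciferase in stably transfected Huh7 cells; compounds delivered in DMSO and left 24 h at 37C, 5% CO2, qHTS titration format.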
# FLuc counter – qHTS profiling assay for firefly luciferase inhibitor/activator using purifed enzyme and Km concentrations of substrates (counterscreen for miR-21 project). Luciferin 4-monooxygenase (Photinus pyralis), P08659. purified FLuc, Km substrates, luminescence inhibition. Potency, µM (top dose mostly 57.5 µM), actives largely listed as inhibitors. hit rate 6.9% among 360,000; note: nearly all actives have a fitted effect of over 55% in size
# Target sequence (P08659 whole entry, looked up): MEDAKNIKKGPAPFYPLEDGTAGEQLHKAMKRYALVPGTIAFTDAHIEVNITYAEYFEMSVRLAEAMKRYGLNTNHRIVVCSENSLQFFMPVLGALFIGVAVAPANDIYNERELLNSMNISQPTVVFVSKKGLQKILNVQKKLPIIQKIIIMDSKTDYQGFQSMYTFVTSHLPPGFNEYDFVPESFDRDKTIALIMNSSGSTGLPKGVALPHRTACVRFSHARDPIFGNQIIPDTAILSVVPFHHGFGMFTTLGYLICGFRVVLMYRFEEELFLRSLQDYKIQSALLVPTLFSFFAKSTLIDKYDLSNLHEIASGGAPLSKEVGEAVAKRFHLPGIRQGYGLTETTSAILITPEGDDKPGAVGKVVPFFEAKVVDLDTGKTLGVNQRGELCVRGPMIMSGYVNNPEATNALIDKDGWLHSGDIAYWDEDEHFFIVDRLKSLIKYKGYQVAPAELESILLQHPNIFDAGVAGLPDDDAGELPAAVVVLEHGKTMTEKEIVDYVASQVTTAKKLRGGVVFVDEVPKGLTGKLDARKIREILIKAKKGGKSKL
#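 Purified P. pyralis luciferase (10nM final) with 10uM D-luciferin and 10uM ATP (Km levels) in 50mM Tris acetate pH 7.5, 10mM Mg acetate, 0.01% Tween-20, 0.05% BSA; qHTS 6-point titration, ~60 µM downward; luminescence read.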
# Numbers stand for hits; . = inactive; ? = inconclusive; / = not tested or not shown; [ ] = dose if it differs, or a comment. Calls come from the whole dose curve; as a rule, active = well fitted curve in the direction sought with a large enough effect; inconclusive = small, poorly fitted or top-dose-only effect, or another doubt; inactive = no such curve, though single readings can be large; an effect the other way counts as inactive or inconclusive.
SMILES,SMN2 splice enh,ELG1 repair inh,ELG1 genotoxic,Rab9 prom act,NPC1 prom act,FLuc counter
Cc1cc2cc(CCNC(=O)c3cccs3)c(=O)[nH]c2cc1C,13µM,?,?,3.2µM,2.8µM,13µM
O=C(COC(=O)Cc1ccc2c(c1)OCCO2)Nc1ccc(S(=O)(=O)N2CCCC2)cc1,.,.,.,.,.,.
CCOC(=O)CCCNC(=O)CN1C(=O)NC(c2ccccc2)(c2ccccc2)C1=O,/,.,.,.,.,.
COc1ccc(CNC(=O)CCn2c(=O)[nH]c3ccccc3c2=O)cc1,.,.,.,.,.,.
COc1ccccc1NC(=O)COC(=O)C1CC2CCCC(C1)C2=O (configuration not stated),/,.,.,/,/,/
Cc1nc2nc(-c3ccccc3)[nH]n2c(=O)c1Cc1ccccc1,13µM,?,.,.,.,19µM
CC1=NOC(=O)/C1=C\c1ccc(-c2cccc(Cl)c2)o1,.,?,.,.,.,11µM
CC(C)(C)C(=O)NC(=S)Nc1sc2c(c1C(N)=O)CCC2,10µM,?,.,?,?,4.78µM
COc1ccc(NC(=O)Cn2c(=O)ccc3cc(S(=O)(=O)N4CCCC4)ccc32)cc1Cl,/,/,/,/,/,.
CCn1cc2nc(SCC(=O)Nc3ccc(OC)c(Cl)c3)n(Cc3ccc(OC)cc3)c(=O)c2n1,.,/,/,/,/,.
CC(=O)[C@@H]1CC[C@@H]2[C@@H]3C[C@H](C)C4=CC(=O)CC[C@@]4(C)[C@H]3[C@H](O)C[C@]21C,.,/,/,/,/,/
Fc1ccc(-n2ncc3c(NC4CCCCCC4)ncnc32)cc1,/,/,/,/,/,4.8µM
Cc1cccc(N2CCN(S(=O)(=O)c3cc(C(=O)Nc4ccc(Oc5ccccc5)cc4)ccc3F)CC2)c1C,/,/,/,/,/,.
O=C(Nc1ccc2c(c1)nc1n2CCOC1)c1ccco1,?,?,?,4µM,1.3µM,13µM
Cc1cc(C(=O)CSc2cccc[n+]2[O-])c(C)n1-c1ccc(Br)cc1,.,?,?,.,.,15µM
CCOc1ccccc1CNC(=O)CCn1c(=O)c2cccn2c2ccc(F)cc21,/,/,/,/,/,.
O=C(Nc1ccccc1)Nc1cccc2cccnc12,14µM,?,6.3µM,.,.,6µM
COCCN(CCOC)c1ncnc2c1cnn2-c1ccc(Cl)cc1,?,?,10.3µM,?,?,15.1µM
COc1ccc2c(c1)CCc1cc(C(=O)O)sc1-2,/,.,.,.,.,?
Cc1cccc(N2CCN(C(=O)CCCn3c(=O)c4cccn4c4cccnc43)CC2)c1C,/,16µM,.,.,.,.
CCN(CC)c1ccc(C(=O)NCc2nc3cccnc3n2Cc2ccc(C)cc2)cc1,/,/,/,/,/,.
O=C(CCCn1c(=S)[nH]c2cc3c(cc2c1=O)OCO3)N1CCN(c2ccccc2F)CC1,.,23µM,.,.,.,.
COc1cc2c(cc1OC)CN(C(=O)COc1ccc(C)c(C)c1)CC2,.,18µM,.,.,.,.
O=C(N[C@H]1CCCc2ccccc21)O[C@@H]1C(=O)c2cc(Br)ccc2O[C@H]1c1ccc2c(c1)OCO2,.,/,/,/,/,/
O=C(C1CCCN(S(=O)(=O)c2ccc(Br)s2)C1)N1CCN(c2ccccc2)CC1 (configuration not stated),.,15µM,.,.,.,.
SMILES,SMN2 splice enh,ELG1 repair inh,ELG1 genotoxic,Rab9 prom act,NPC1 prom act,FLuc counter
OC[C@@H](O)[C@@H](O)CCc1ccccc1,.,/,/,/,/,/
O=C(Nc1nnc(N2CCCCCC2)s1)c1cc(-c2ccc(Br)cc2)on1,.,.,.,.,.,.
O=C(Oc1ccc(Cl)cc1)N1CCCCC1,.,?,16.4µM,.,.,23.9µM
CCOC(=O)c1cnn(-c2cccc(F)c2)c1C1CCNCC1,.,/,/,/,/,.
O=C(OCC(=O)c1ccc[nH]1)c1ccc(Cl)nc1,/,.,.,.,.,.
Cc1cccc(Nc2cc(C)nc3nc(-c4ccccc4)nn23)c1,.,/,/,/,/,.
CCN1CCOC(=O)C1CC(=O)Nc1cc(Cl)ccc1OC (configuration not stated),.,/,/,/,/,.
COc1ccc(-c2cn3cc(Br)cnc3n2)cc1,10µM,?,21µM,?,.,?
CS(=O)(=O)N1N=C(c2ccccc2)CC1c1ccc2nccnc2c1 (configuration not stated),.,.,.,.,.,?
